# Test results taken from PubChem BioAssay (NCI).
# This is part of a sample that, as a whole, favours compounds with a hit. Of some 83,000 tested, about 20% had one in any assay.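 How to read the values: 0–100, growth inhibition (40 = 60% inhibited); 0, no net growth; -100 to 0, cell death (-40 = 40% of starting cells died; -100 = all dead).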 Values without a mark were called inactive. Activity calls are given as the source filed them. How the source made its calls: active means growth percent below 10; inactive means the rest.
# Experiments:
# Test in all cases: NCI-60 one-dose screen, 48 h (100 = growth as untreated, 0 = no growth, -100 = all killed)
# Conditions in all cases: 10 µM unless noted
# [1] = system: SK-MEL-2 melanoma
# [2] = system: SN12C renal
# [3] = system: UO-31 renal
# [4] = system: ACHN renal
# [5] = system: CAKI-1 renal
# [6] = system: A498 renal
# [7] = system: CCRF-CEM leukemia
# [8] = system: MOLT-4 leukemia
# [9] = system: TK-10 renal
# [10] = system: EKVX NSCLC
SMILES,growth [1],growth [2],growth [3],growth [4],growth [5],growth [6],growth [7],growth [8],growth [9],growth [10] [%]
COc1cc(NC(=O)COc2ccccc2)c(C(N)=O)cc1OC,9.86% (active),44.7%,51.3%,54.9%,37.1%,4.84% (active),6.33% (active),26.9%,,
C[C@@H](Oc1cc(-c2cnn(C3CC4(CCCNC4)C3)c2)cnc1N)c1c(Cl)ccc(F)c1Cl (stereo partly specified),-47.8% (active),21.7%,29.7%,29.5%,56.6%,-10.4% (active),-6.75% (active),-7.46% (active),,
COc1ccc(NC(=O)COc2ccccc2)c(C(N)=O)c1,35.9%,44.4%,57%,55.7%,49%,9.39% (active),,20.1%,,
Cn1c2ccccc2c2nn(Cc3ccccc3)c(=O)nc21,103%,107%,75.1%,88.5%,94.7%,104%,102%,105%,,
CCCCNNC(=O)c1ccc(Br)cc1,44.5%,75.1%,25.1%,71.4%,60.1%,30.2%,46.6%,42.1%,,
Cc1c(C)n(CC(O)CNC2CCCCC2C)c2ccccc12 (stereo unspecified),-49.9% (active),-41.9% (active),,-41.3% (active),-38.7% (active),63.3%,-9.05% (active),4.33% (active),-76.3% (active),
NC(=O)c1cc(I)ccc1NC(=O)COc1ccccc1,34.5%,37.4%,52.7%,43.8%,55.1%,4.14% (active),4.81% (active),4.74% (active),,
Cn1c2ccccc2c2nn(C(=O)c3ccccc3)c(=O)nc21,113%,102%,73.4%,105%,103%,108%,,104%,,
Cc1oc2c(c1C(=O)N1CC[C@@H](N)C1)C(=O)c1c(c(O)c3ccccc3c1O)C2=O,77.4%,22%,4.23% (active),,28.1%,61.5%,-3.65% (active),0.576% (active),57%,
C=C(C)CCCC(C)CC#N (stereo unspecified),97.4%,103%,83.6%,,,103%,96.1%,101%,99%,
C[C@@H](Oc1cc(-c2cnn(C3CC4(CNC4)C3)c2)cnc1N)c1c(Cl)ccc(F)c1Cl,32.6%,22.9%,51.5%,48.6%,65.7%,24%,24%,0.522% (active),,
Cn1c2ccc(Cl)cc2c2nn(C(=O)c3ccccc3)c(=O)nc21,100%,103%,71.9%,,,112%,96%,99%,,
Cc1ccc(C)c2c1sc1nc3nc4sc5ccccc5n4c(=N)c3c(=O)n12,121%,105%,78.1%,,106%,69.1%,,104%,162%,
COc1cc(/C=N/NC(=O)c2cnn3c2NC(c2ccccc2)C3)cc(OC)c1OC (stereo unspecified),47.6%,87.4%,68.9%,,42.1%,,,80.5%,85.7%,
ONc1nc(NO)c2[nH]cnc2n1,96%,80.7%,52.6%,60.9%,64.1%,78.7%,12.7%,9.57% (active),,
Cc1ccc(S(=O)(=O)N(c2ccc(Cl)cc2)c2ccc(Br)cc2C(=O)O)cc1,107%,99.4%,91.4%,105%,102%,111%,102%,98.5%,,
N#C/C(=C\c1ccc[nH]1)c1cc2ccccc2[nH]1,65.9%,72.3%,55%,69.7%,52.4%,69.2%,52%,62.9%,,
CCSc1nnc2c3cc(Br)ccc3n(C)c2n1,97.8%,102%,63.3%,90.8%,80.9%,91.5%,102%,107%,,
COC(=O)c1ccc(C(=O)Nc2ccccc2N)cc1,63%,62.9%,36.7%,88.6%,,80.5%,4.59% (active),30.4%,,

SMILES,growth [1],growth [2],growth [3],growth [4],growth [5],growth [6],growth [7],growth [8],growth [9],growth [10] [%]
CN1CCc2c(Sc3ccc(C(=O)NO)cc3)c3ccccc3n2C1,39.6%,59.4%,62.8%,64.6%,78.8%,28.6%,3.13% (active),6.7% (active),,
C[C@@H](Oc1cc(-c2cnn(C3CC4(CCNCC4)C3)c2)cnc1N)c1c(F)ccc(Cl)c1Cl,-65.5% (active),22%,13.8%,28.2%,60.9%,-6.38% (active),-19.6% (active),-33% (active),,
O=C(Nc1ccccc1O)c1ccc(NS(=O)(=O)c2cccc3cccnc23)cc1,23.6%,61.2%,20.8%,52.1%,44.7%,45.5%,33.1%,28.5%,,
O=C(C[Si](CC(=O)c1cccc(C(F)(F)F)c1)CC(=O)c1cccc(C(F)(F)F)c1)c1cccc(C(F)(F)F)c1,94.1%,69.5%,31.4%,79.1%,41.7%,60.4%,14.4%,-19.2% (active),,
C[C@H]1C(=O)C23CCC1C[C@@]21O[C@@H]2C(C)(C)C=CC(=O)C23COC1=O,104%,103%,,104%,101%,92%,71.7%,102%,98.9%,
O=[N+]([O-])c1cc2c(cc1Br)C1C(C3C2C(Cl)(Cl)C(Cl)=C(Cl)C3(Cl)Cl)C(Cl)(Cl)C(Cl)=C(Cl)C1(Cl)Cl (stereo unspecified),81.2%,98.7%,74.4%,,91.4%,111%,86.5%,95.1%,103%,
NC(=O)c1cc(Cl)ccc1NC(=O)COc1ccccc1,49.7%,64.3%,58.3%,58.4%,,83.5%,23.2%,34.7%,,
CN1CCn2c(c(Sc3ccc(C(=O)NO)cc3)c3ccccc32)C1=O,-43.3% (active),-3% (active),59%,36.6%,50.5%,4.23% (active),-6.26% (active),1.98% (active),,
Cc1ccc(C(=O)Nc2ccccc2N)cc1,57.5%,64%,37.4%,87.7%,93.7%,54.9%,4.67% (active),30.9%,,
O=C(Nc1ccc(Cl)c(Cl)c1)NC(CO)(CO)CO,100%,102%,73.9%,,91%,83.8%,93.3%,98.3%,113%,
C=CC(=O)N1CC2(CCC(n3nc(-c4ccc(Oc5ccccc5)cc4)c4c(N)ncnc43)CC2)C1,-89.7% (active),-10.7% (active),-63.7% (active),-83.6% (active),-75.1% (active),-93.2% (active),-6.08% (active),-28.2% (active),,
Cc1ccc2c(c1)c(Sc1ccc(C(=O)NO)cc1)c1n2CN(C)CC1,7.15% (active),9.16% (active),45.9%,26.8%,62.9%,6.35% (active),-5.94% (active),-10.5% (active),,
COc1ccc(-n2ncc3c4nc(OC)c(S(=O)(=O)c5ccccc5)cc4ccc32)cc1,65.9%,93%,76.4%,,88.7%,43.3%,103%,98.4%,88.2%,
CN([N-]C(=O)CC(=O)[N-]N(C)C(=S)c1ccccc1)C(=S)c1ccccc1.[Cu+2],-90.2% (active),-97.9% (active),,-50.6% (active),-94.7% (active),-93.9% (active),-19.7% (active),-36.2% (active),-99.1% (active),
O=C1C(Br)=C(c2ccccc2)C(=O)C(Br)=C1c1ccccc1,99.6%,95.2%,77.9%,,94%,67.3%,31.9%,52.7%,102%,
N#Cc1c(-c2cccc(F)c2)cc(-c2ccc(Br)s2)[nH]c1=O,60%,92.4%,,91.9%,49.8%,,90.7%,82.6%,108%,
CCC12CCC3c4ccc(O)cc4CCC3C1CC(O)C2O (stereo unspecified),,82.5%,65.9%,103%,59.4%,67.1%,85.4%,69.4%,85.3%,83.7
COc1c(Cl)ccc2c(-c3nc4cc(Cl)c(F)cc4s3)cc(=O)oc12,37.7%,96.3%,,47.8%,34.4%,107%,-68% (active),44.3%,,
NC(=O)c1cc(I)ccc1NC(=O)COc1ccc(Cl)cc1Cl,79.2%,103%,,99%,88.8%,73.9%,81.6%,80.5%,,

SMILES,growth [1],growth [2],growth [3],growth [4],growth [5],growth [6],growth [7],growth [8],growth [9],growth [10] [%]
C=C(C)COC(=O)c1ccccc1C(=O)OCC1(C)CO1 (stereo unspecified),97.5%,95.9%,,105%,96.6%,108%,97.2%,99.7%,102%,
COc1cc(/C=C/C(=O)CC(=O)/C=C/c2cc(Br)c(OC)c(OC)c2)cc(Br)c1OC,,96.6%,87.9%,109%,105%,98.4%,114%,71.5%,109%,105
COc1c(O)c2c3c(c1OC)-c1ccccc1CC3N(S(=O)(=O)c1ccc(C)cc1)CC2 (stereo unspecified),,50%,48%,50%,51.1%,88.3%,1.29% (active),30.7%,83.4%,106
Cc1cc(O)cc2c1[C@H]1CC[C@]3(C)[C@@H](O)CC[C@H]3[C@@H]1C=C2,86.4%,98.5%,,96.7%,108%,118%,69.4%,79%,102%,
COC(=O)c1cc(-c2ccc(C)cc2)n(C(=O)CSc2nc3sc(C(N)=O)c(C)c3c(=O)n2Cc2ccccc2)n1,110%,,87.5%,98.8%,97.7%,-32.1% (active),93.2%,95.1%,106%,
COc1cccc(OC)c1OC(=O)c1ccccc1,,91.2%,77.5%,107%,88.4%,85.6%,92.7%,107%,114%,95.8
N#Cc1c(O)c2c(c(O)c1C#N)C(=O)c1ccccc1C2=O,,0.389% (active),68.3%,56.2%,85.7%,81.9%,24.4%,8.65% (active),87.5%,87.3
O=C1/C(=C/c2ccccc2F)CNC/C1=C\c1ccccc1F,,-51.1% (active),-89.6% (active),-48.9% (active),-52.5% (active),-38.8% (active),-36.3% (active),-32.5% (active),-4.87% (active),22.4
C=C1CC[C@@H]2[C@@](C)(CCC[C@]2(C)C(=O)O)[C@@H]1CC[C@H](CO)CCO,,103%,79.5%,106%,101%,107%,102%,88.2%,99.4%,108
CCCCC(CCCC)(S(=O)(=O)CC)S(=O)(=O)CC,108%,102%,,105%,93.6%,88.7%,91.5%,93.6%,99.2%,
NC(=S)N/N=C1\c2ccccc2-c2c(F)c(F)c(F)c(F)c21,,70.6%,68.9%,65.7%,78.3%,105%,-28.1% (active),-18% (active),116%,87.3
Cc1nc2cc(Nc3nc(Nc4ccc(F)cc4)nc(N4CCCC4)n3)ccc2n1Cc1ccccc1,-58% (active),-62.9% (active),,11.5%,-14.4% (active),-19.3% (active),-30.4% (active),-30.7% (active),-55.8% (active),
Nc1nc(-c2ccnc(Cl)c2)nn1-c1nc2ccccc2s1,108%,101%,,,95%,96.2%,101%,119%,,
Clc1cccc(Cl)c1Nc1ccc2nnc(-c3ccncc3)n2n1,104%,95.9%,,105%,89.2%,90.5%,80.7%,96.1%,102%,
FCOC(C(F)(F)F)C(F)(F)F,,113%,87%,104%,98.5%,95.3%,101%,97.3%,91.1%,107
c1ccc2c(c1)oc1cc3c(cc12)nnc1cccn13,,103%,64.9%,99.8%,91.1%,111%,109%,108%,122%,80.9
C=CC(=O)N1CC2(CC(n3nc(-c4ccc(Oc5ccccc5)cc4)c4c(N)ncnc43)C2)C1,28.6%,17.1%,,5.33% (active),8.28% (active),-71.7% (active),54.3%,17%,,
COc1cc(-c2nc(SC(C)C)nc(Nc3cccc(C)c3)c2C#N)cc(OC)c1OC,118%,102%,,103%,94.5%,102%,104%,93.5%,,
